Most compounds without a hit are left out; they make up all but 1.4% or so of the library.
SARS 3CLpro inh-1 = SARS-CoV 3CLpro protease inhibition. P0C6X7. recombinant SARS-CoV 3CLpro, quenched FRET peptide cleavage. inhibition, % at 6 µM. hit rate 0.14% among 290,000. AID 1706; in the data active = inhibition above about 12%
Mtb hypoxia inh = inhibitors of hypoxia-regulated fluorescent reporter in Mycobacterium tuberculosis; M. tuberculosis hypoxia-regulated fluorescent reporter, fluorescence; fluorescence inhibition, % (concentration not given with the values); hit rate 0.1% among 300,000; AID 1159583; in the data active = fluorescence inhibition mostly above about 23%, no sharp cut-off; inactive = mostly below about 17%
PrPC TRFRET = reduces human prion protein on the cell surface; cell surface PrPC, TR-FRET read-out; inhibition, % at 13.8 µM; hit rate 0.43% among 370,000; AID 720596; in the data active = inhibition above about 24%; note: 0% = median of the test wells and 100% = reference compound wells
RecA splice inh = Mtb RecA intein splicing inhibition; cell-free RecA intein splicing, fluorescence; inhibition, % (test concentration not listed); hit rate 0.75% among 290,000; AID 2221; in the data active = inhibition above about 30%;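 note: 0% = vehicle wells and 100% = reference inhibitor control wells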
Target sequence (P9WHJ3 whole entry, looked up, canonical isoform): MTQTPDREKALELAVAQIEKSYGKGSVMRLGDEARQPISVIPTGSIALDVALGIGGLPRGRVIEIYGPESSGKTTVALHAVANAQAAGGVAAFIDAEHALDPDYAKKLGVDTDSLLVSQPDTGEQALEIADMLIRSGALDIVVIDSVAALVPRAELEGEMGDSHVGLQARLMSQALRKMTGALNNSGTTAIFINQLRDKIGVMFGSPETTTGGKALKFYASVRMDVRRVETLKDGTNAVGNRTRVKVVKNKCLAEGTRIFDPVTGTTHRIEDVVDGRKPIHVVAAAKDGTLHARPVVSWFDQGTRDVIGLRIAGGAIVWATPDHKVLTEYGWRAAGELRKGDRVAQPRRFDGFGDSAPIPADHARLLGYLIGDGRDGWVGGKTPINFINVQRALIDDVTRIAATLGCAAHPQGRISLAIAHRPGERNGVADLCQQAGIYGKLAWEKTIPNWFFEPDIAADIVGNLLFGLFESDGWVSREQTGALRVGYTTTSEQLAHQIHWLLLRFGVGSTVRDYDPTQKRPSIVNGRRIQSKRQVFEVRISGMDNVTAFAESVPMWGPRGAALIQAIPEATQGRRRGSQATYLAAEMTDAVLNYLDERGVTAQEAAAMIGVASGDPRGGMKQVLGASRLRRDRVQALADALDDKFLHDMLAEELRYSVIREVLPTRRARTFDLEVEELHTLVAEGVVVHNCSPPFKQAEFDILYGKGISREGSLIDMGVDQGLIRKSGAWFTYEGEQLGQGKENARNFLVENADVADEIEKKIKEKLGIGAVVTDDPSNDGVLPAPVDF
PrP UTR inh = inhibition of PrP 5' UTR reporter expression. inhibition, % (no concentration beside the values). AID 488862. hit rate 0.35% among 340,000. cell-based PrP 5' UTR mRNA reporter, plate reader; in the data active = inhibition above about 52%; note: 0 = median of the neutral control wells
BJeLR viability = kills HRASV12-expressing BJeLR cells; BJeLR (HRASV12) viability, CellTiter-Glo ATP luminescence, 48 h; inhibition, % (test concentration not listed); hit rate 0.17% among 300,000; AID 1554; in the data active = inhibition above about 50%
SARS 3CLpro inh-2 = confirmation of SARS coronavirus 3C-like protease inhibitors | shares compounds with SARS 3CLpro inh-1 | QFRET protease activity assay, 3CLpro | inhibition, % at 6 µM | hit rate 36% among 380 | AID 1879; in the data active = inhibition above about 13%
Numbers without * were called inactive; . = not tested or not shown.

SMILES | SARS 3CLpro inh-1 | Mtb hypoxia inh | PrPC TRFRET | RecA splice inh | PrP UTR inh | BJeLR viability | SARS 3CLpro inh-2
O=C(O)c1ccc(CN(Cc2ccccc2)S(=O)(=O)c2ccc(Cl)cc2)cc1 | 13* | 12 | 0 | 4 | -26 | -3 | 4
O=[N+]([O-])/C=C/c1cn(Cc2ccccc2)c2ccccc12 | 13* | 11 | 1 | 8 | 18 | 0 | -2
CC(C)CNS(=O)(=O)c1ccc(CCC(=O)Nc2cc(Cl)ccc2Oc2ccccc2)cc1 | 12* | . | -3 | 4 | -24 | 1 | 1
CCN1C(=O)C2C(c3ccc(-c4cccc(Cl)c4)cc3)N[C@@](Cc3ccccc3)(C(=O)OC)C2C1=O (stereo not given in full) | . | -3 | . | . | . | . | .
ON=Cc1cn(-c2ccccc2)nc1-c1cccnc1 | . | 7 | . | . | . | . | .
CC(C)CN(CCC(=O)O)CC(C)C | 14* | 17 | -1 | 1 | -25 | 3 | -6
Cc1cc(C)n(C(=O)c2ccc(C)c(Br)c2)n1 | 14* | -5 | 2 | 1 | -2 | 5 | 13*
Cc1noc(NS(=O)(=O)c2ccc(NC(=O)c3oc4ccc(Cl)cc4c3C)cc2)c1C | 12* | -2 | 3 | 2 | -28 | -5 | 7
CNS(=O)(=O)c1ccc(NC(=O)c2cnn3c(C(F)F)cc(-c4ccccc4)nc23)cc1 | -2 | -6 | 1 | 0 | -7 | -1 | .
COc1ccc(C=NNC(=O)c2ccc([N+](=O)[O-])c(C)c2)cc1COc1ccccc1C(N)=O | . | -4 | . | . | . | . | .
O=C(c1ccc2c3c(cccc13)CC2)C1CCCN(Cc2ccccn2)C1 (stereo not given) | 1 | -19 | -5 | 2 | -13 | 7 | .
CC(Cl)=CCC1(CN2CCCC2=O)C(=O)NC(=O)NC1=O | . | 8 | . | . | . | . | .
CCC(=O)Nc1ccc(C(C)=NNC(=O)c2ccc(OC)cc2)cc1 | . | 2 | . | . | . | . | .
CCN(c1ccc(OC)cc1)S(=O)(=O)c1nnc(NC(=O)COc2ccc(C)cc2)s1 | 13* | 9 | . | -2 | -6 | 1 | 1
O=C(Nc1nc(-c2cccc([N+](=O)[O-])c2)cs1)c1cccc([N+](=O)[O-])c1C(=O)O | 17* | -1 | -23 | 0 | -13 | 0 | 5
O=C(Nc1c2c(nn1-c1cccc(Cl)c1)CS(=O)(=O)C2)c1ccc2c(c1)OCO2 | 13* | 2 | 2 | 1 | -4 | -2 | 1
Cc1cc(C)nc(SCC(=O)NN=Cc2cccs2)n1 | . | 10 | . | . | . | . | .
COc1ccc(/C(N)=N/OC(=O)CSc2ccccc2)cc1OC | 13* | . | 0 | 4 | -13 | 2 | -1
CN(CCc1ccccc1)C(=O)c1cc(COc2cccc(C(F)(F)F)c2)on1 | 13* | 9 | -7 | 3 | -22 | -1 | 7
Cc1cccc(Nc2nnc(SCC(=O)Nc3ncc(C(F)(F)F)cc3Cl)s2)c1C | 13* | . | -4 | -2 | -17 | -13 | 3
COc1ccc(N(C(=O)Cn2nnc3ccccc32)C2(C(=O)NC3CCCC3)CCCCC2)cc1 | 30* | 14 | 2 | 1 | -18 | 6 | 43*
CSc1nsc(NC(=O)OCc2ccc(Cl)cc2)n1 | 13* | 6 | 6 | -1 | -34 | -7 | 3
COc1cc(OC)c(OC)cc1/C=C1\Oc2cc(OCC(=O)N3Cc4ccccc4C[C@H]3C(=O)O)ccc2C1=O | 12* | . | . | -2 | -13 | -7 | 4
COC(=O)c1c(C)oc2ccc(N(C(=O)c3ccncc3)S(=O)(=O)c3ccc(C)cc3)cc12 | -1 | 1 | . | 12 | -25 | 27 | .
O=C(NCC(=O)N1CCN(Cc2ccccc2)CC1)c1ccc(Br)cc1 | 12* | -1 | -7 | 1 | -11 | 6 | 2
SMILES | SARS 3CLpro inh-1 | Mtb hypoxia inh | PrPC TRFRET | RecA splice inh | PrP UTR inh | BJeLR viability | SARS 3CLpro inh-2
CC(=O)n1cc(C2C=C(C(=O)N3CCOCC3)OC(OCc3ccc(CO)cc3)C2)c2ccccc21 (stereo not given) | . | 2 | . | . | . | . | .
COc1ccc(/C=N/NC(=O)Cn2nnc3ccccc32)cc1OC | 12* | . | 1 | 2 | -15 | -26 | 16*
COC(=O)CC1COc2ccccc2N1C(=O)/C=C/c1ccccc1 (stereo not given) | 46* | 15 | 6 | 7 | 0 | -5 | -1
O=C(c1cnc2ccccn2c1=O)N1CCCc2ccccc21 | -6 | 5 | -6 | . | -15 | -4 | .
COc1ccc(C2C=CCN(C(=O)C(Cc3ccccc3)NC(=O)OCC3c4ccccc4-c4ccccc43)CC(=O)N2Cc2ccc(F)cc2)cc1 (stereo not given) | . | 9 | . | . | . | . | .
O=C(c1cncc(Br)c1)N1CCN(S(=O)(=O)c2ccccc2C(F)(F)F)CC1 | 17* | 14 | -8 | 0 | -22 | -10 | 12
COc1cc2c(c(OC)c1OC)-c1c(cc3c(c1OC)OCO3)CC(C)[C@@](C)(O)C2 (stereo not given in full) | . | -1 | . | . | . | . | .
COC(=O)c1cc2sccc2n1CC(=O)Nc1ccc(OC)c(OC)c1OC | 14* | -10 | -7 | 1 | -26 | -12 | -4
O=C(N/N=C/c1ccncc1)c1cccc(S(=O)(=O)Nc2ccc(Cl)cc2)c1 | 62* | . | 6 | 5 | -3 | 4 | -1
COC(=O)[C@]12C(=O)NCC(CN1c1ccc(Cl)c(C)c1)N2C | . | 6 | . | . | . | . | .
Cc1ccccc1OCCC(=O)OCC(=O)N1CCN(S(=O)(=O)c2ccc(Cl)cc2)CC1 | . | 2 | 3 | -5 | -18 | 11 | .
NC(=NOC(=O)C=Cc1ccccc1Cl)c1ccccn1 | . | 4 | . | . | . | . | .
CCOC(=O)C1C2COc3ccc(C)cc3C2N2C(=O)c3cc(Br)ccc3NC(=O)[C@@]12C (stereo not given in full) | . | -3 | . | . | . | . | .
CCOC(=O)Cc1csc(NN=Cc2ccc(Cl)cc2)n1 | . | -5 | . | . | . | . | .
CCN1C(=O)/C(=c2\o/c(=C3\C=Cc4ccccc4N3CC)c(=O)n2CC)SC1=S | -6 | . | 4 | 2 | -24 | 13 | .
C=CCC(CC(=O)N(CCO)Cc1ccccc1)C(=O)NC(COC(=O)C(CC=C)CC(=O)OC(C)(C)C)C(C)(C)C (stereo not given) | . | -2 | . | . | . | . | .
O=C(N/N=C\c1c(O)ccc2ccccc12)c1cncc(Br)c1 | 29* | . | -1 | 1 | 33 | 13 | 26*
O=C(NCCc1ccccc1)C(=O)NCC1OCCN1S(=O)(=O)c1ccc2c(c1)OCCO2 (stereo not given) | 15* | -7 | -2 | 5 | -16 | 2 | 0
O=[N+]([O-])c1c(Nc2ccc(O)cc2)cc(N2CCOCC2)c2nonc12 | 0 | 6 | -16 | . | 16 | -12 | .
CC1CCCN(C(=O)CSc2nc3ncccc3[nH]2)C1 (stereo not given) | 2 | -8 | 0 | 2 | -4 | . | .
CC(C)C12CN(C(=O)c3ccccc3[N+](=O)[O-])CC(C(C)C)(CN(C(=O)c3ccccc3[N+](=O)[O-])C1)C2=O | 29* | 10 | -10 | 2 | 2 | 9 | 35*
O=C(CN1C(=O)c2ccccc2C1=O)Oc1ccc(F)cc1 | 13* | . | . | 5 | . | 2 | 10
COC(=O)C1=C(c2ccccc2)CC2CCC1N2C(=O)N1CCC(C)CC1 (stereo not given) | . | 13 | . | . | . | . | .

Assay outcomes: PubChem BioAssay, several laboratories
